Laboratory results: PubChem BioAssay (NCI)
Values joined by “and” are separate entries in the source; they are usually repeats but may differ in a detail not shown here. Identical values can stand only once. The panel holds about 83,000 compounds, 20% with a hit somewhere; the sample as a whole holds those more often.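 How to read the values: 0–100, growth inhibition (40 = 60% inhibited); 0, no net growth; -100 to 0, cell death (-40 = 40% of starting cells died; -100 = all dead).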 A number with no mark means an inactive call. Active and inactive are the calls of the source. How the source made its calls: active means growth percent below 10; inactive means the rest.

What was measured:
Experiment in all cases: NCI-60 one-dose screen, 48 h (100 = growth as untreated, 0 = no growth, -100 = all killed)
Conditions in all cases: 10 µM unless noted
EKVX NSCLC = tested on: EKVX NSCLC
SN12C renal = tested on: SN12C renal
UO-31 renal = tested on: UO-31 renal
TK-10 renal = tested on: TK-10 renal
ACHN renal = tested on: ACHN renal
CAKI-1 renal = tested on: CAKI-1 renal
A498 renal = tested on: A498 renal
CCRF-CEM leukemia = tested on: CCRF-CEM leukemia
MOLT-4 leukemia = tested on: MOLT-4 leukemia
SR leukemia = tested on: SR leukemia
RPMI-8226 leukemia = tested on: RPMI-8226 leukemia
OVCAR-8 ovarian = tested on: OVCAR-8 ovarian
OVCAR-5 ovarian = tested on: OVCAR-5 ovarian
OVCAR-4 ovarian = tested on: OVCAR-4 ovarian
SK-OV-3 ovarian = tested on: SK-OV-3 ovarian
IGROV1 ovarian = tested on: IGROV1 ovarian
OVCAR-3 ovarian = tested on: OVCAR-3 ovarian
HS 578T breast = tested on: HS 578T breast
NCI/ADR-RES ovarian = tested on: NCI/ADR-RES ovarian
SK-MEL-2 melanoma = tested on: SK-MEL-2 melanoma

SMILES	growth (EKVX NSCLC)	growth (SN12C renal)	growth (UO-31 renal)	growth (TK-10 renal)	growth (ACHN renal)	growth (CAKI-1 renal)	growth (A498 renal)	growth (CCRF-CEM leukemia)	growth (MOLT-4 leukemia)	growth (SR leukemia)	growth (RPMI-8226 leukemia)	growth (OVCAR-8 ovarian)	growth (OVCAR-5 ovarian)	growth (OVCAR-4 ovarian)	growth (SK-OV-3 ovarian)	growth (IGROV1 ovarian)	growth (OVCAR-3 ovarian)	growth (HS 578T breast)	growth (NCI/ADR-RES ovarian)	growth (SK-MEL-2 melanoma)
CCCCCCCCCCCC1N=C(N)N=C(N)N1c1cccc(Br)c1 (configuration not stated)	43.2%	8.08% (active)	71.9%	-45% (active)	25.3%	80.5%	76.1%	-15.1% (active)	-16.5% (active)	-29.2% (active)	-40% (active)	-14.6% (active)	-32.8% (active)	55.4%	32.6%	-30.2% (active)	-28.6% (active)	18.9%	105%	
O=[N+]([O-])c1ccc2c(c1)Cc1ccccc1-2	61.1%	101%	82.9%		94.2%	99%	82.4%	91.4%	86.2%	91.4%	121%	98.9%	91.3%	97.3%	112%	94.7%		102%	99%	
Cc1cc(Br)c2nsnc2c1[N+](=O)[O-]	106%	29.4%	40.2%	36%	36.2%	-34.5% (active)	99.2%	20.1%	39.4%	19.2%	23.9%	52.8%	72.8%	47.7%	91.3%	27.4%		47%	50.5%	
CC(=O)OC1CC2CCC1(C)C2(C)C (configuration not stated)	102%	98.6%	87.3%	106%	96.7%	92.6%	108%	-45% (active)	112%	97.6%	108%	98.9%	94.9%	113%	111%	106%	103%	103%	108%	
CCSc1nc2ccccc2o1	104%	88.9%	79.4%	102%	99%	87.9%	83.6%	97.5%	100%	94.2%	104%	103%	101%	101%	104%	90.1%		102%	108%	
COc1ccc2c(c1)C(OC)C1c3c(cc4c(c3-2)OCO4)CCN1C (configuration not stated)				-18.2% [100 µM] (active) and -91.5% [100 µM] (active)																
CSc1nc(C)c(C(=O)CCN2CCN(c3ccccn3)CC2)s1		97.6%	82.9%	118%	101%	100%	88.4%			94.3%	80.1%	98.4%	104%	97.5%	102%	119%	104%	102%	110%	
Cc1ccc(N2C(=O)C=CC2=O)cc1	116%	93.7%	90%	99.5%	68.1%	86.1%		13.7%		66%	98.8%	110%	110%	107%	121%		118%		104%	
O=[N+]([O-])c1cc(-c2ccccc2)c(O)c([N+](=O)[O-])c1		73.7%		89.2%	87.7%		82.3%	16.3%	71.9%	80.4%	38.9%	91.7%	94.6%	62.6%	83%	106%	69.7%	84.4%	94.7%	75.2%
CC1=CC(=NC(=O)CBr)C=C/C1=N\S(=O)(=O)c1ccccc1		14.1%	73.1%		46.9%		97.2%	12.2%	43.7%	58.3%	84.5%	66.6%	122%	50.6%	91.7%	-3.37% (active)		89.1%	89.4%	
O=C1C=CC(=O)N1c1cccc2c1CCCC2		97.2%	87.9%	102%	79.3%	82.3%	96.2%	9.65% (active)	74.2%	87.6%	100%	110%	103%	102%	99.5%		106%	114%	112%	
